These results are taken from PMC10812921, “Transcriptional Coactivator BOB1 (OBF1, OCA-B) Modulates the Specificity of DNA Recognition by the POU-Domain Factors OCT1 and OCT2 in a Monomeric Configuration”.

Test [1] has as its target POU1 (OCT1 POU domain) (human, UniProt P14859 260-458). As to the kind of experiment: EMSA-SELEX-seq; no BOB1; 20 mM Tris-HCl pH 7.6, 140 mM NaCl, 10% glycerol, 0.5 mM EDTA, 0.05% Triton X-100, 0.1 mg/mL BSA, 0.1 mg/mL poly(dI-dC), 5 mM DTT, room temperature, 20 min; high values mean tight binding. The note with it: protein: recombinant; dsDNA, one strand shown. A digest of the protocol:
(§1)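 A double-stranded random 35-nt library (300 ng, PCR-amplified) was incubated with 30 ng tagged POU-domain protein, with or without 28 ng coactivator protein, in 20 μL Tris–HCl pH 7.6 binding buffer for 20 min at RT. The proteins had been expressed in E. coli BL21, purified under denaturing conditions and renatured. Complex bands from native 6% PAGE were eluted and PCR-amplified over four rounds, then sequenced on Illumina. For binding preference, the percentage of sequenced 8-mers matching a motif pattern was calculated.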
For orientation: In EMSA bound probe runs differently from free probe, usually more slowly.

For test [2], the target named is T1, POU2 (OCT2 POU domain) (human, UniProt P09086 175-386).
T1 sequence: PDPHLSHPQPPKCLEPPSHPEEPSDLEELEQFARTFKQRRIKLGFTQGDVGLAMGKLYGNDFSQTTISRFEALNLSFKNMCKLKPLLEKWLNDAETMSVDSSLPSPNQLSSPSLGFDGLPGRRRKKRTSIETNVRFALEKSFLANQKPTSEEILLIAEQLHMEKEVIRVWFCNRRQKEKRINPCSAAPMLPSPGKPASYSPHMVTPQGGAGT
The test is described as above. The note with it: protein: recombinant; dsDNA, one strand shown. A digest of the protocol:
as §1

The target of test [3] is POU1 (OCT1 POU domain);BOB1 (OBF1, OCA-B) (human;human, UniProt P14859;Q16633 260-458;1-256, |). Kind of test: EMSA-SELEX-seq; with BOB1 (ternary complex band); 20 mM Tris-HCl pH 7.6, 140 mM NaCl, 10% glycerol, 0.5 mM EDTA, 0.05% Triton X-100, 0.1 mg/mL BSA, 0.1 mg/mL poly(dI-dC), 5 mM DTT, room temperature, 20 min; high values mean tight binding. The note with it: protein: recombinant;recombinant; copies: 1;1; dsDNA, one strand shown. The gist of the method:
as §1

The target in test [4] is T2, POU2 (OCT2 POU domain);BOB1 (OBF1, OCA-B) (human;human, UniProt P09086;Q16633 175-386;1-256, |).
T2 sequence 1: T1 sequence
T2 sequence 2: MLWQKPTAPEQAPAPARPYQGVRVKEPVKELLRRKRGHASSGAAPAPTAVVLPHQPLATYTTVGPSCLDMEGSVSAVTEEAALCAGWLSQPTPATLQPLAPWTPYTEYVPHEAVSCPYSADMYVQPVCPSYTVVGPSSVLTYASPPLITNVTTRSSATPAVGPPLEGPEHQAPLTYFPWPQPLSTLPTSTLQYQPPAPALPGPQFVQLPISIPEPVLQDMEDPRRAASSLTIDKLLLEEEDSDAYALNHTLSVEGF
Described as above. Conditions: protein: recombinant;recombinant; copies: 1;1; dsDNA, one strand shown. A digest of the protocol:
as §1

Chain of POU1 (OCT1 POU domain) (P14859 260-458): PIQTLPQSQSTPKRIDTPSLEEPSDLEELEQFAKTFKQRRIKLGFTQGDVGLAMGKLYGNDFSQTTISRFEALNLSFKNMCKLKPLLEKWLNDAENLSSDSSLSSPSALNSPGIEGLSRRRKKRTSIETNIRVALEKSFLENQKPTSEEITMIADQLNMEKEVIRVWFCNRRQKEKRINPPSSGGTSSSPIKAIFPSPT

Take ATGGTAAA: the binding signal is 0.182 % of ANNNNAAN 8-mers in test [1], 0.191 % of ANNNNAAN 8-mers in test [2], 0.105 % of ANNNNAAN 8-mers in test [3] and 0.106 % of ANNNNAAN 8-mers in test [4].
The matching figures for ATATCAAA: 0.0877 % of ANNNNAAN 8-mers, 0.0806 % of ANNNNAAN 8-mers, 0.0823 % of ANNNNAAN 8-mers and 0.0726 % of ANNNNAAN 8-mers.
The corresponding values for AGCGTAAC are 0.0168 % of ANNNNAAN 8-mers, 0.0207 % of ANNNNAAN 8-mers, 0.0144 % of ANNNNAAN 8-mers and 0.0149 % of ANNNNAAN 8-mers.
The corresponding values for AGAGAAAG are 0.0442 % of ANNNNAAN 8-mers, 0.0501 % of ANNNNAAN 8-mers, 0.0375 % of ANNNNAAN 8-mers and 0.038 % of ANNNNAAN 8-mers.
Consider ATTGCAAT, for which the binding signal was 0.0561 % of ANNNNAAN 8-mers in test [1], 0.061 % of ANNNNAAN 8-mers in test [2], 0.0523 % of ANNNNAAN 8-mers in test [3] and 0.0479 % of ANNNNAAN 8-mers in test [4].
The matching figures for ACCCGAAT: 0.0233 % of ANNNNAAN 8-mers, 0.0386 % of ANNNNAAN 8-mers, 0.0219 % of ANNNNAAN 8-mers and 0.0248 % of ANNNNAAN 8-mers.
The matching figures for AACCCAAT: 0.0206 % of ANNNNAAN 8-mers, 0.019 % of ANNNNAAN 8-mers, 0.0273 % of ANNNNAAN 8-mers and 0.0223 % of ANNNNAAN 8-mers.
The corresponding values for ATGAGAAC are 0.0404 % of ANNNNAAN 8-mers, 0.0552 % of ANNNNAAN 8-mers, 0.03 % of ANNNNAAN 8-mers and 0.0388 % of ANNNNAAN 8-mers.
Take AGCTAAAG: the binding signal in test [1] was 0.0278 % of ANNNNAAN 8-mers; in test [2], 0.0282 % of ANNNNAAN 8-mers; in test [3] it was 0.0289 % of ANNNNAAN 8-mers; in test [4] it was 0.0256 % of ANNNNAAN 8-mers.
The matching figures for ATATGAAA: 0.159 % of ANNNNAAN 8-mers, 0.164 % of ANNNNAAN 8-mers, 0.226 % of ANNNNAAN 8-mers and 0.239 % of ANNNNAAN 8-mers.
The corresponding values for AGCTTAAC are 0.0194 % of ANNNNAAN 8-mers, 0.0219 % of ANNNNAAN 8-mers, 0.0195 % of ANNNNAAN 8-mers and 0.0165 % of ANNNNAAN 8-mers.
AGCTGAAT: the binding signal in test [1] is 0.0561 % of ANNNNAAN 8-mers; in test [2], 0.0725 % of ANNNNAAN 8-mers; in test [3] it was 0.0492 % of ANNNNAAN 8-mers; in test [4] it was 0.0471 % of ANNNNAAN 8-mers.
Consider ACCTTAAA, for which the binding signal in test [1] was 0.021 % of ANNNNAAN 8-mers; in test [2], 0.023 % of ANNNNAAN 8-mers; in test [3], 0.0375 % of ANNNNAAN 8-mers; in test [4] it was 0.0173 % of ANNNNAAN 8-mers.
The corresponding values for ACAGTAAG are 0.0328 % of ANNNNAAN 8-mers, 0.0253 % of ANNNNAAN 8-mers, 0.032 % of ANNNNAAN 8-mers and 0.0272 % of ANNNNAAN 8-mers.
The corresponding values for ATGTTAAT are 1.39 % of ANNNNAAN 8-mers, 1.31 % of ANNNNAAN 8-mers, 0.208 % of ANNNNAAN 8-mers and 0.24 % of ANNNNAAN 8-mers.
On to ACCAGAAA, for which the binding signal was 0.029 % of ANNNNAAN 8-mers in test [1], 0.0242 % of ANNNNAAN 8-mers in test [2], 0.0254 % of ANNNNAAN 8-mers in test [3] and 0.0157 % of ANNNNAAN 8-mers in test [4].
The corresponding values for ACTTGAAC are 0.0183 % of ANNNNAAN 8-mers, 0.0207 % of ANNNNAAN 8-mers, 0.018 % of ANNNNAAN 8-mers and 0.0314 % of ANNNNAAN 8-mers.
Turning to AAGAGAAA, the binding signal in test [1] is 0.0511 % of ANNNNAAN 8-mers; in test [2] it was 0.0621 % of ANNNNAAN 8-mers; in test [3] it was 0.0531 % of ANNNNAAN 8-mers; in test [4], 0.038 % of ANNNNAAN 8-mers.
The matching figures for ACACAAAT: 0.116 % of ANNNNAAN 8-mers, 0.0857 % of ANNNNAAN 8-mers, 0.175 % of ANNNNAAN 8-mers and 0.0916 % of ANNNNAAN 8-mers.
The matching figures for AGGTGAAC: 0.021 % of ANNNNAAN 8-mers, 0.0259 % of ANNNNAAN 8-mers, 0.0222 % of ANNNNAAN 8-mers and 0.0264 % of ANNNNAAN 8-mers.
The matching figures for AGGCAAAA: 0.236 % of ANNNNAAN 8-mers, 0.136 % of ANNNNAAN 8-mers, 0.454 % of ANNNNAAN 8-mers and 0.204 % of ANNNNAAN 8-mers.
On to ACAATAAT, for which the binding signal was 0.0778 % of ANNNNAAN 8-mers in test [1], 0.0978 % of ANNNNAAN 8-mers in test [2], 0.0515 % of ANNNNAAN 8-mers in test [3] and 0.0528 % of ANNNNAAN 8-mers in test [4].
The matching figures for ATATTAAT: 0.424 % of ANNNNAAN 8-mers, 0.558 % of ANNNNAAN 8-mers, 0.142 % of ANNNNAAN 8-mers and 0.177 % of ANNNNAAN 8-mers.
The matching figures for AACGAAAT: 0.0744 % of ANNNNAAN 8-mers, 0.0783 % of ANNNNAAN 8-mers, 0.0675 % of ANNNNAAN 8-mers and 0.0636 % of ANNNNAAN 8-mers.
The corresponding values for AACTCAAG are 0.0194 % of ANNNNAAN 8-mers, 0.0219 % of ANNNNAAN 8-mers, 0.0164 % of ANNNNAAN 8-mers and 0.0289 % of ANNNNAAN 8-mers.
Take AGGACAAC: the binding signal was 0.0198 % of ANNNNAAN 8-mers in test [1], 0.0305 % of ANNNNAAN 8-mers in test [2], 0.0187 % of ANNNNAAN 8-mers in test [3] and 0.0206 % of ANNNNAAN 8-mers in test [4].
Consider AAGCAAAG, for which the binding signal in test [1] was 0.0847 % of ANNNNAAN 8-mers; in test [2], 0.0501 % of ANNNNAAN 8-mers; in test [3], 0.125 % of ANNNNAAN 8-mers; in test [4] it was 0.0537 % of ANNNNAAN 8-mers.
The corresponding values for ACTATAAT are 0.0595 % of ANNNNAAN 8-mers, 0.0748 % of ANNNNAAN 8-mers, 0.0472 % of ANNNNAAN 8-mers and 0.0388 % of ANNNNAAN 8-mers.
The matching figures for ATATAAAA: 0.103 % of ANNNNAAN 8-mers, 0.102 % of ANNNNAAN 8-mers, 0.101 % of ANNNNAAN 8-mers and 0.0702 % of ANNNNAAN 8-mers.
